Assay outcomes as filed in PubChem.
HPGD inh: HPGD (human) dehydrogenase inhibition; actives 4.3% (n = 150,000); P15428; Potency, µM, usual class: inhibitors; purified HPGD, NADH fluorescence kinetic, PGE2 substrate; active means well fitted inhibition curve with a large enough effect, not every such curve was filed as active; inconclusive means small, poorly fitted or top-dose-only effect, or another doubt; inactive means no such curve, though single readings can be large or run the other way
Target sequence (P15428 whole entry, looked up): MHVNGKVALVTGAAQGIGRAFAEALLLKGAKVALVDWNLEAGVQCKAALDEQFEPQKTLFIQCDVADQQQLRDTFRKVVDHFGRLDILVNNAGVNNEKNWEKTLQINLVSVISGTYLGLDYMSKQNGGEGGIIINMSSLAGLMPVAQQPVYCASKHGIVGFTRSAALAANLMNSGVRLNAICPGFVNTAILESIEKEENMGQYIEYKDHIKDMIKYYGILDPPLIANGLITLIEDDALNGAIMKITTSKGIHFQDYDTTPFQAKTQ
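NADH formation kinetics: reaction with 30 uM PGE2 and 1 mM NAD+ (final), 20 nM enzyme, Tris-HCl pH 8 with Tween 20, after 15 min compound preincubation at room temperature. Fluorescence change, last versus first of five reads.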
ALDH1A1 inh: ALDH1A1 (human) enzyme inhibition | P00352 | Purified ALDH1A1, NADH fluorescence, propionaldehyde substrate | Potency, µM (doses to about 75.3 µM), hits mostly inhibitors | actives 7.3% (n = 220,000) | AID 1030; active means well fitted inhibition curve with a large enough effect, not every such curve was filed as active; inconclusive means small, poorly fitted or top-dose-only effect, or another doubt; inactive means no such curve, though single readings can be large or run the other way
NPSR antagonist: blocks cAMP signaling of the human neuropeptide S receptor; AID 1461; actives 1% (n = 220,000); Q6W5P4; Potency, µM (doses to about 38.3 µM), hits mostly inhibitors; CHO-NPSR cells, cAMP TR-FRET, antagonist mode; further: nearly all actives have a fitted effect of over 50% in size
Target sequence (Q6W5P4 whole entry, looked up): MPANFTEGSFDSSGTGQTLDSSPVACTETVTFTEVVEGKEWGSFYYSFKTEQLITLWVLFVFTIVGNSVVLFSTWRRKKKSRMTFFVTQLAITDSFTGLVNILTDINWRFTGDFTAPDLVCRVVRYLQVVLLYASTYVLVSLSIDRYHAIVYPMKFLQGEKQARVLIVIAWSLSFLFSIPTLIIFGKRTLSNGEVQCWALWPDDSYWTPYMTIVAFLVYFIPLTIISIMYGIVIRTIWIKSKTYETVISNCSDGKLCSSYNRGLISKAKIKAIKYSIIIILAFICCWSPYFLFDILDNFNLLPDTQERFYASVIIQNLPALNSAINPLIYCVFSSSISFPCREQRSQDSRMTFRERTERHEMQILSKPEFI
Tau fluor cs: counter-screen for tau fibril formation inhibitors; tau K18 P301L Alexa594 fluorescence, heparin fibrillization; Potency, µM (doses to about 57.7 µM); actives 0.93% (n = 280,000); AID 1463; further: nearly all actives have a fitted effect of over 55% in size
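Human K18 P301L tau (15 uM unlabeled plus 0.24 uM Alexa 594-labeled, final) in 100 mM sodium acetate pH 7 was mixed with compound and 20 uM heparin and incubated 6 hr at 37 C.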
Tau ThT inhib: inhibitors of human tau fibril formation, thioflavin T binding; P10636; recombinant tau K18 P301L, heparin-induced fibrillization, ThT fluorescence; Potency, µM (top dose mostly 57.4 µM), most hits filed as inhibitors; actives 2.1% (n = 270,000); further: nearly all actives have a fitted effect of over 55% in size
Target sequence (P10636 561-689 P618L limits assumed): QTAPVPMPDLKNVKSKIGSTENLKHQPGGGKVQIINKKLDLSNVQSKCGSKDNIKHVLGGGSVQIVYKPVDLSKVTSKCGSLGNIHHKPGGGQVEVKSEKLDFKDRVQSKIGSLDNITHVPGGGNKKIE
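ThT emission at 510 nm, taken 1 hr after adding 30 uM dye, quantifies aggregates formed when 20 uM heparin acts on human tau K18 P301L for 6 hr at 37 C.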
Tau FP inhib: blocks human tau fibril formation measured by polarization; P10636; actives 0.39% (n = 280,000); K18 P301L tau heparin fibrillization, Alexa594 FP, 6 h; Potency, µM (titrated, usually from 57.7 µM), usual class: inhibitors; further: nearly all actives have a fitted effect of over 55% in size
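Human K18 P301L fragment (15 uM unlabeled plus 0.24 uM Alexa 594-labeled) in 100 mM sodium acetate pH 7 with compound, aggregation induced by 20 uM heparin for 6 hr at 37 C. ThT (30 uM) added for 1 hr, then Alexa 594 FP read.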
Hits are given with their value; [ ] = dose if it differs, or a comment. This is a sample that favours compounds with a hit; in the whole collection about 9.5% have one here. Unless noted, the call rests on the fitted dose curve; in most records, active means well fitted curve in the direction sought with a large enough effect; inconclusive means small, poorly fitted or top-dose-only effect, or another doubt; inactive means no such curve, though single readings can be large; an effect the other way counts as inactive or inconclusive.

How did CCOc1ccccc1NC(=O)CN1C=NS(=O)(=O)c2ccccc21 do in these assays?
Tau fluor cs: inactive; Tau ThT inhib: inactive; Tau FP inhib: inactive

What do the screens show for `CCOC(=O)C1CCCN(C2CC(=O)N(c3ccc(NC(C)=O)cc3)C2=O)C1` (stereo not drawn)?
ALDH1A1 inh: 31.6µM; NPSR antagonist: inactive; Tau fluor cs: inactive; Tau ThT inhib: inactive; Tau FP inhib: inactive

Results for COC(=O)CCC(=O)OC1(C)C(=O)C=C2C=C(CCCNC(=O)OC(C)(C)C)OC=C2C1=O (stereo not drawn) ?
HPGD inh: inactive; ALDH1A1 inh: inactive; Tau fluor cs: inactive; Tau ThT inhib: inactive; Tau FP inhib: inactive

Results for CCn1c(C)nc([N+](=O)[O-])c1Sc1ccc(F)cc1 ?
HPGD inh: inactive; ALDH1A1 inh: inconclusive; NPSR antagonist: inactive; Tau fluor cs: inactive; Tau ThT inhib: inconclusive; Tau FP inhib: inactive

Results for Cc1ccc(-c2csc3nnc(SCC(=O)Nc4nsc(-c5ccccc5)n4)n23)cc1 ?
HPGD inh: inactive; ALDH1A1 inh: 8.9µM; NPSR antagonist: inconclusive; Tau fluor cs: inactive; Tau ThT inhib: inactive; Tau FP inhib: inactive

What do the screens show for `CC(C)(C)n1nc2c(c1NC(=O)c1ccc(S(=O)(=O)N3CCCCC3)cc1)CS(=O)C2` (stereo not drawn)?
HPGD inh: inactive; ALDH1A1 inh: 25µM; NPSR antagonist: inactive; Tau fluor cs: inactive; Tau ThT inhib: inactive; Tau FP inhib: inactive

How did C=C(C)C(O)/C=C/c1ccc(C)cc1 (stereo not drawn) do in these assays?
ALDH1A1 inh: inactive[13.5 µM]; Tau fluor cs: inactive[11.6 µM]; Tau ThT inhib: inactive[11.5 µM]; Tau FP inhib: inactive[11.6 µM]

What do the screens show for `C(=C/c1ccccc1)/CN1CCN(C(c2ccccc2)c2ccccc2)CC1`?
HPGD inh: inactive; ALDH1A1 inh: inactive

What do the screens show for `Cc1ccc(NC(=O)c2c(C)oc3c2C2=NCCN2C=N3)cc1F`?
Tau fluor cs: inactive; Tau ThT inhib: inactive; Tau FP inhib: inactive

What do the screens show for `Cc1ccc(Cn2cnc3c(nnn3Cc3ccc(Cl)cc3)c2=O)cc1`?
HPGD inh: inactive; ALDH1A1 inh: inactive; NPSR antagonist: inactive; Tau fluor cs: inactive; Tau ThT inhib: inactive; Tau FP inhib: inactive

How did CN1CCc2c(sc3c2C(=O)NC(c2ccc(C(C)(C)C)cc2)N3)C1 (stereo not drawn) do in these assays?
Tau fluor cs: inactive; Tau ThT inhib: 16µM; Tau FP inhib: inconclusive

How did CSc1nsc(/C=C/Nc2ccc(O)cc2C)c1C#N do in these assays?
ALDH1A1 inh: 25.1µM; NPSR antagonist: inactive; Tau fluor cs: inconclusive; Tau ThT inhib: 15.8µM; Tau FP inhib: 25.1µM

How did O=C(O)/C=C/C(=O)Nc1ccc(S(=O)(=O)N2CCCC2)cc1 do in these assays?
ALDH1A1 inh: 22µM; NPSR antagonist: inactive; Tau fluor cs: inactive; Tau ThT inhib: inactive; Tau FP inhib: inactive

How did C/C=C1/NN(CCCN2CCN(c3cccc(Cl)c3)CC2)C(=O)N1CCOc1ccccc1 do in these assays?
HPGD inh: inactive; ALDH1A1 inh: inactive; Tau fluor cs: inactive; Tau ThT inhib: inactive; Tau FP inhib: inconclusive

Results for CCOC(=O)c1ccc(NC(=O)C2(c3ccc(Cl)cc3)CCCC2)cc1 ?
HPGD inh: inactive; ALDH1A1 inh: inactive; NPSR antagonist: inconclusive; Tau fluor cs: inactive; Tau ThT inhib: inactive; Tau FP inhib: inactive

Results for CCOCCCNC(=O)CNC(=S)N(Cc1ccccc1F)C1CCCCC1 ?
HPGD inh: inactive; ALDH1A1 inh: 14µM; NPSR antagonist: inactive; Tau fluor cs: inactive; Tau ThT inhib: inactive; Tau FP inhib: inactive

What do the screens show for `C/C(=N\NC(=O)c1ccc(C)cc1C)c1ccc2c(c1)Nc1ccccc1S2`?
HPGD inh: inactive; ALDH1A1 inh: inactive; NPSR antagonist: inactive; Tau fluor cs: 18µM[quencher]; Tau ThT inhib: 14µM; Tau FP inhib: inconclusive

What do the screens show for `CCn1cc(C(=O)N2CCN(c3ccc([N+](=O)[O-])cc3)CC2)c(=O)c2ccc(C)nc21`?
ALDH1A1 inh: 25.1µM; NPSR antagonist: inactive; Tau fluor cs: inactive; Tau ThT inhib: inconclusive; Tau FP inhib: inactive

Results for C=CCNC(=O)/C(=C/c1cn(-c2ccccc2)nc1-c1cccc([N+](=O)[O-])c1)NC(=O)c1ccccc1 ?
ALDH1A1 inh: 1µM; NPSR antagonist: inactive; Tau fluor cs: inconclusive; Tau ThT inhib: inactive; Tau FP inhib: inconclusive

What do the screens show for `Cc1cc(=O)n2nc(N(C)CC(=O)NCc3ccccc3C)sc2n1`?
Tau fluor cs: inactive; Tau ThT inhib: inactive; Tau FP inhib: inactive

Results for Cc1ccc(C(=O)CC2(O)C(=O)N(CN3CCOCC3)c3ccccc32)cc1 (stereo not drawn) ?
HPGD inh: inactive; ALDH1A1 inh: 14µM; NPSR antagonist: inactive; Tau fluor cs: inactive; Tau ThT inhib: inactive; Tau FP inhib: inactive

How did CCN(CC)CCNC(=O)c1c(C)n(-c2ccccc2)c2cc(Br)c(OC)cc12 do in these assays?
HPGD inh: inactive; ALDH1A1 inh: 0.63µM; NPSR antagonist: inactive; Tau fluor cs: inactive; Tau ThT inhib: inactive; Tau FP inhib: inactive

Results for O=C(O)C1CSC(CCc2ccccc2)N1 (stereo not drawn) ?
HPGD inh: inactive; ALDH1A1 inh: inactive; NPSR antagonist: inactive; Tau fluor cs: inactive; Tau ThT inhib: inconclusive; Tau FP inhib: inactive

Results for CSc1nsc(/C=C/Nc2cccc(Cl)c2)c1C#N ?
HPGD inh: inactive; ALDH1A1 inh: 11.2µM; NPSR antagonist: inconclusive; Tau fluor cs: inconclusive; Tau ThT inhib: inconclusive; Tau FP inhib: inactive

Results for CSc1ccc(NC(=O)Nc2ccc(C(=O)NCC(=O)O)cc2)cc1 ?
ALDH1A1 inh: inactive; NPSR antagonist: inactive; Tau fluor cs: inconclusive; Tau ThT inhib: inconclusive; Tau FP inhib: inconclusive

Results for COCc1cc(C)nc2sc(C(=O)N3CCCCC3)c(N)c12 ?
HPGD inh: 0.25µM; ALDH1A1 inh: 18µM; NPSR antagonist: inactive; Tau fluor cs: inactive; Tau ThT inhib: inactive; Tau FP inhib: inactive

How did CC(C)c1ccc(NC(=S)NC2CCCCCC2)cc1 do in these assays?
ALDH1A1 inh: inactive; NPSR antagonist: inactive; Tau fluor cs: inactive; Tau ThT inhib: inactive; Tau FP inhib: inactive

How did Oc1c(C=Nc2ccc(Cl)cn2)sc2ccccc12 do in these assays?
NPSR antagonist: inactive; Tau fluor cs: inactive; Tau ThT inhib: inconclusive; Tau FP inhib: inactive

How did O=C1N=c2ccccc2=C1c1[nH]c(=S)[nH]c1O do in these assays?
HPGD inh: inactive; ALDH1A1 inh: 11µM; NPSR antagonist: inactive; Tau fluor cs: inconclusive; Tau ThT inhib: inconclusive; Tau FP inhib: inactive

How did CC(C)c1ccc(N(C(=O)c2cc3ccccc3oc2=O)C2C=CS(=O)(=O)C2)cc1 (stereo not drawn) do in these assays?
HPGD inh: inactive; ALDH1A1 inh: 25.1µM; NPSR antagonist: inactive; Tau fluor cs: inactive; Tau ThT inhib: inactive; Tau FP inhib: inactive
